This is a sample that favours compounds with a hit; in the whole collection about 1.3% have one here.
Fam108B counter = counter-screen for RBBP9 inhibitors: inhibitors of mouse Fam108B; recombinant Fam108B, FP-Rh probe fluorescence polarization; inhibition, % at 9.51 µM; actives 0.33% (n = 300,000); AID 1947;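 active means inhibition above the screen mean inhibition plus 3 SD, computed separately per campaign, cut at about 18% in these data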;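 further: inhibitors lower polarization as less probe binds the enzyme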
LYPLA2 inh = LYPLA2 (human) inhibition in PME1 counter-screen; inhibition, % at 5.9 µM; recombinant LYPLA2, FP-Rh probe fluorescence polarization; actives 0.38% (n = 320,000); O95372;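 active means inhibition above the screen-wide mean plus 3 SD, limit set per campaign, cut at about 26% in these data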;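 further: 0% = LYPLA2 with DMSO and 100% = wells lacking LYPLA2 enzyme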
Target sequence (O95372 whole entry, looked up): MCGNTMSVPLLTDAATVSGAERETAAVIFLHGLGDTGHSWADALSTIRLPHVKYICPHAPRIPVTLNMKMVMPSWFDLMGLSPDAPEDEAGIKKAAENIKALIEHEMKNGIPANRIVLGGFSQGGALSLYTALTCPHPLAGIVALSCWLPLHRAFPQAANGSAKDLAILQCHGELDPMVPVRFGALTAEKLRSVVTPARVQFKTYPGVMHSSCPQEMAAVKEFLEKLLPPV
LYPLA1 inh = counter-screen for PME1 inhibitors: inhibitors of human LYPLA1; O75608; recombinant LYPLA1, FP-Rh probe fluorescence polarization; inhibition, % at 5.9 µM; actives 0.16% (n = 320,000); AID 2174;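 active means inhibition above the mean of all tested compounds plus 3 SD, set per campaign, cut at about 14% in these data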;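 further: inhibitors block serine hydrolase probe labeling of LYPLA1 so polarization falls; 0% = enzyme with DMSO and 100% = wells lacking LYPLA1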
PME-1 primary = PME-1 (human) inhibition | Q9Y570 | recombinant PME-1, FP-Rh probe fluorescence polarization | inhibition, % at 5.9 µM | actives 0.53% (n = 320,000) | AID 2130;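 active means inhibition above the campaign mean of all compounds plus 3 SD, cut at about 26% in these data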;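 further: competitive labeling of PME-1 active site by serine hydrolase directed probe; 0% = PME-1 with DMSO and 100% = wells lacking PME-1 enzyme; inhibitors block probe labeling so polarization falls and inhibition rises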
PREPL inh = inhibitors of human prolyl oligopeptidase-like enzyme PREPL; AID 2751; inhibition, % at 5.96 µM; actives 0.68% (n = 320,000); recombinant PREPL, fluorescence polarization activity-based probe; Q4J6C6;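 further: 0% = enzyme with DMSO and 100% = wells lacking enzyme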
LYPLA2 confirm = counter-screen for PME1 inhibitors: confirmation of human LYPLA2 inhibitors | shares compounds with LYPLA2 inh | recombinant LYPLA2, FP-Rh probe fluorescence polarization | inhibition, % at 5.9 µM | actives 72% (n = 1,100) | AID 2232;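 active means mean inhibition across replicates above the hit cutoff set in the primary screen, cut at about 26% in these data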;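 further: blocked labeling of the enzyme by serine hydrolase FP-Rh probe lowers polarization; 0% = enzyme with DMSO and 100% = wells lacking LYPLA2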
PREPL confirm = confirmation of human PREPL enzyme inhibitors. AID 2803. inhibition, % at 5.96 µM. actives 67% (n = 2,000). shares compounds with PREPL inh. recombinant PREPL, fluorescence polarization activity probe;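 further: 0% = protein with DMSO and 100% = wells lacking protein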
Active calls of the source: *; x = no result shown. Unless noted, no stated cut-off is given here; in the data, active means inhibition above about 43%; inactive means the rest.

SMILES	Fam108B counter	LYPLA2 inh	LYPLA1 inh	PME-1 primary	PREPL inh	PREPL confirm	others
CCN1C(=O)[C@H]2[C@@H](c3ccc(-c4ccc(C(C)=O)cc4)c(OC)c3)N[C@@](Cc3ccccc3)(C(=O)OC)[C@H]2C1=O	1	-4	-2	-2	-9	x
O=C(COC(=O)CNC(=O)c1ccccc1)Nc1ccc(Cl)cn1	x	x	x	x	45*	2
COc1ccc(-[n+]2c(C)cc(/C=C3\Sc4ccccc4N3C)cc2C)cc1	4	8	3	-4	70*	69*
CCOC(=O)c1cnc(-n2nc(C)cc2C)nc1NCCc1ccccc1	1	5	5	5	58*	54*
c1ccc(-c2noc(C3CCC3)n2)nc1	2	-1	2	4	5	x
O=C(C[n+]1cc(-c2ccccc2)n2c1CCCCC2)c1ccc(Br)cc1	-3	4	5	-4	54*	26
Nc1ccc(N2CCN(C(=O)c3ccco3)CC2)cc1	3	8	2	-1	63*	44*
O=C(CSc1n[nH]c(-c2ccc(Br)cc2)n1)N1CCOCC1	x	x	x	x	8	x
CCC(ONc1ccccc1C(F)(F)F)(C(=O)NN(C)C)c1ccccc1 (configuration not stated)	x	-1	4	1	12	x
O=C1N(Cc2cccnc2)C[C@@H]2C[C@@H](c3ccc(C(F)(F)F)cc3)N3CCC[C@@]123	0	3	-2	-1	2	x
COc1ccc(CNS(=O)(=O)c2c(C(=O)N3CCCCCC3)c(C)n(C)c2C)cc1	1	4	2	0	5	x
COc1ccc(CCNC(=O)c2cc([N+](=O)[O-])ccc2N2CCOCC2)cc1	9	0	1	-2	6	x
COC(=O)N/N=C/c1ccccc1OCc1ccccc1	1	0	0	-1	-1	x
O=C(C1CCN(S(=O)(=O)c2ccc(-n3cnnn3)cc2)CC1)N1CCCCC1	-2	7	-5	-2	-1	x
COc1ccc(N2CCN(C(=O)CN3C(=O)NC(C)(c4ccc5ccccc5c4)C3=O)CC2)cc1 (configuration not stated)	x	9	-1	6	57*	53*
CCc1ccc(S(=O)(=O)Nc2ccc(O)c3c(=O)cc(-c4ccccc4Cl)oc23)cc1	-11	-29	-19	-10	-67	x
N#CC1=C(N)N(c2ccccc2)C(c2ccccc2)C1(C#N)C#N (configuration not stated)	6	11	6	9	46*	19
N#CC1=C(N)C(C#N)(C#N)C(c2cccnc2)C2CC(c3ccccc3)CC=C12 (configuration not stated)	2	6	-3	54*	44*	32
O=C(O)C1Nc2c(O)cc(Cl)c([N+](=O)[O-])c2C2C=CCC12 (configuration not stated)	79*	35*	-14	11	94*	22	LYPLA2 confirm=-2
CC(C)NC(=O)c1sc(=S)n2c1[nH]c(=O)c1ccc(C(=O)NCCc3ccc(Cl)cc3)cc12	1	20	4	19	70*	80*
COc1cccc(N2CCN(c3ncnc4c3[nH]c3ccccc34)CC2C)c1 (configuration not stated)	15	-1	-6	21	46*	46*
COc1ccc(-c2noc(CN3CCN(c4ccccc4)CC3)n2)cc1	2	-3	1	-1	11	x
O=C(Nc1ccc(N2CCOCC2)cc1)c1ccc2nc(-c3ccco3)c(-c3ccco3)nc2c1	-6	-3	-5	-1	13	x
COc1cc(C(=O)NC(=S)Nc2ccc(N3CCCC3)cc2)cc(OC)c1OC	7	3	-1	4	69*	46*
COc1ccc(NC(=O)CN2C(=O)COc3ccc(S(=O)(=O)N4CCCCC4)cc32)cc1OC	2	4	2	5	2	x
CC1(OC(=O)C2CCCC2)C(=O)C=C2C=C(c3ccsc3)N(CC3CC3)C=C2C1=O (configuration not stated)	3	-2	-1	-1	43*	7

Bioassay records as filed in PubChem BioAssay.
